ChEMBL document CHEMBL1961873, “Compounds: GSK PKIS; Assays: Nanosyn kinase panel” (2012)

How the values were obtained:
[1] = target: Protein kinase C gamma type (Homo sapiens) (UniProt P05129); conditions: at 1 µM;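 also: each value is an averaged percent inhibition of the enzyme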
[2] = target: T1, Protein kinase C iota type (Homo sapiens) (UniProt P41743); conditions: at 0.1 µM
T1 sequence (whole entry): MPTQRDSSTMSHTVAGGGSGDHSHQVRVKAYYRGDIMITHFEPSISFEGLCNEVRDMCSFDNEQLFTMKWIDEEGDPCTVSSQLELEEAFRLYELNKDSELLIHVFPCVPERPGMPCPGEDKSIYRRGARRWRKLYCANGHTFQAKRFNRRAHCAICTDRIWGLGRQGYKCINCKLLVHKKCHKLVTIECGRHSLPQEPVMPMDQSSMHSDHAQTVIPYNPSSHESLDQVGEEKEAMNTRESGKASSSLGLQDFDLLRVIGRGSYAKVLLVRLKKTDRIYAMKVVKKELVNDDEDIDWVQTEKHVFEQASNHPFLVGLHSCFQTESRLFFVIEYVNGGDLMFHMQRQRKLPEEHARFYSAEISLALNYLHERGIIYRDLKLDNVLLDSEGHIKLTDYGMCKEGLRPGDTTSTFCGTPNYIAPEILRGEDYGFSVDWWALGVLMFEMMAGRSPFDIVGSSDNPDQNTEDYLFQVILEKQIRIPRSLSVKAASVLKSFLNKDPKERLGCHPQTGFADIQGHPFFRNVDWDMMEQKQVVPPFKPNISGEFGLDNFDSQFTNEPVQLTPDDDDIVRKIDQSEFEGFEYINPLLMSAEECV

[3] = target: T1, Protein kinase C iota type (Homo sapiens); conditions: at 1 µM
[4] = target: Protein kinase C theta type (Homo sapiens) (UniProt Q04759); conditions: at 0.1 µM
Chain of Protein kinase C theta type (Homo sapiens) (Q04759 whole entry, looked up): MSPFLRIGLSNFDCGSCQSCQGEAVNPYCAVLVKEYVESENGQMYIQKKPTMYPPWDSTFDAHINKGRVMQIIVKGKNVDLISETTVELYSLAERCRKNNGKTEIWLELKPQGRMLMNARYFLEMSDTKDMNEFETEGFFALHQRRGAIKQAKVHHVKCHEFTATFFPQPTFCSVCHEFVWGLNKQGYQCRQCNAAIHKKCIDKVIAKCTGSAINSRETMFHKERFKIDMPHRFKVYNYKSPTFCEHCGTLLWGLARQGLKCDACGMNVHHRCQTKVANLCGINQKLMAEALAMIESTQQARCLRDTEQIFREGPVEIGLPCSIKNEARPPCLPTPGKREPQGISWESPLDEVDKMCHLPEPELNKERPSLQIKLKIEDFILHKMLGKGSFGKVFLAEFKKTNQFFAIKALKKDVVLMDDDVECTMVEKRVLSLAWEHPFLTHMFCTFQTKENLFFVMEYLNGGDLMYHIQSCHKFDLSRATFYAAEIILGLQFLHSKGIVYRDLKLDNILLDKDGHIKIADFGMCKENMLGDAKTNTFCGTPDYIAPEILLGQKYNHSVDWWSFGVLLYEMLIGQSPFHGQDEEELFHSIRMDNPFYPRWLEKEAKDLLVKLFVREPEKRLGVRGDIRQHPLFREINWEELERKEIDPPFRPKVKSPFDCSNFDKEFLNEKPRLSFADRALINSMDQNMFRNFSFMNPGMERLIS

[5] = target: Protein kinase C theta type (Homo sapiens) (UniProt Q04759); conditions: at 1 µM
[6] = target: Protein kinase C beta type (Homo sapiens) (UniProt P05771); conditions: at 0.1 µM
Chain of Protein kinase C beta type (Homo sapiens) (P05771 2-671 limits assumed): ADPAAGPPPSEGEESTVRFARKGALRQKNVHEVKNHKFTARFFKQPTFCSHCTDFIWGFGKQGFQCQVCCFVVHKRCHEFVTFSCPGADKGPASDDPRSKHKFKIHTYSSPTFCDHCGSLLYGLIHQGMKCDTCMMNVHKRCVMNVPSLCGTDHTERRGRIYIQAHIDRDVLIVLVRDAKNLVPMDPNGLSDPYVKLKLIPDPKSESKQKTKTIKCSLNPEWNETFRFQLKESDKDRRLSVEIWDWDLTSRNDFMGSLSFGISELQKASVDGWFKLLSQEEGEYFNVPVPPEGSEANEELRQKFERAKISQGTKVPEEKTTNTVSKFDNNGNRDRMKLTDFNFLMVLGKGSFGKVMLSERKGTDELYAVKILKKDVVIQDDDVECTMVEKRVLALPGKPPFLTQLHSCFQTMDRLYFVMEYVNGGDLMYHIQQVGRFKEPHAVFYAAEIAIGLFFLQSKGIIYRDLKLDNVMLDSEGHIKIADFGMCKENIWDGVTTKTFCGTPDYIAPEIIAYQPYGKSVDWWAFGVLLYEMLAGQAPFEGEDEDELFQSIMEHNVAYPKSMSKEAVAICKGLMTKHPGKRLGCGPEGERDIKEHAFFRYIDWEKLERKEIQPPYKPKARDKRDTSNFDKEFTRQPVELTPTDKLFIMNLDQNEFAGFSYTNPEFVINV

[7] = target: Protein kinase C beta type (Homo sapiens) (UniProt P05771); conditions: at 1 µM
[8] = target: T2, Serine/threonine-protein kinase D1 (Homo sapiens) (UniProt Q15139); conditions: at 0.1 µM
T2 sequence (whole entry): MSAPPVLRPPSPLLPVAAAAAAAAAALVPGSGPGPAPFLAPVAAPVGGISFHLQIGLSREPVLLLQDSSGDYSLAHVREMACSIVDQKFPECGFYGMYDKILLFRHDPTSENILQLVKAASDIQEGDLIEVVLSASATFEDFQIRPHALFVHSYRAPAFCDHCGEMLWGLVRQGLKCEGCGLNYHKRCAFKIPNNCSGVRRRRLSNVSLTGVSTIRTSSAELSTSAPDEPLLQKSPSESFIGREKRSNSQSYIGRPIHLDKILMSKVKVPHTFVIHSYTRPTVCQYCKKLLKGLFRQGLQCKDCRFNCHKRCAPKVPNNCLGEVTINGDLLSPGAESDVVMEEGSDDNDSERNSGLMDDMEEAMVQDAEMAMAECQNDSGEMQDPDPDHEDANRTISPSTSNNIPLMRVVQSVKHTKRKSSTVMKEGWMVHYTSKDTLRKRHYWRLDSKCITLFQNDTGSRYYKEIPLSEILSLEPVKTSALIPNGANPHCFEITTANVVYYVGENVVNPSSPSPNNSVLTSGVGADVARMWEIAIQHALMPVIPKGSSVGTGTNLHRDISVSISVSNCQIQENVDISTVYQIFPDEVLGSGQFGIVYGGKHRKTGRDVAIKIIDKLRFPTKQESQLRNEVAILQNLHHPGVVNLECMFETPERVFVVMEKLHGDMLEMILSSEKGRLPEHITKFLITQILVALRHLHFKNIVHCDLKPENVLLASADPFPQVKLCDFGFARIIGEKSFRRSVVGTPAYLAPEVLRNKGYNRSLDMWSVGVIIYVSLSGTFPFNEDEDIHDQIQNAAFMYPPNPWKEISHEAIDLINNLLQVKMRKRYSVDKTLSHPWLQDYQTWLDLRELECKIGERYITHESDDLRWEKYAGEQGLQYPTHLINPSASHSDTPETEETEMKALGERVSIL

[9] = target: T2, Serine/threonine-protein kinase D1 (Homo sapiens); conditions: at 1 µM
[10] = target: T3, Serine/threonine-protein kinase D2 (Homo sapiens) (UniProt Q9BZL6); conditions: at 0.1 µM
T3 sequence (whole entry): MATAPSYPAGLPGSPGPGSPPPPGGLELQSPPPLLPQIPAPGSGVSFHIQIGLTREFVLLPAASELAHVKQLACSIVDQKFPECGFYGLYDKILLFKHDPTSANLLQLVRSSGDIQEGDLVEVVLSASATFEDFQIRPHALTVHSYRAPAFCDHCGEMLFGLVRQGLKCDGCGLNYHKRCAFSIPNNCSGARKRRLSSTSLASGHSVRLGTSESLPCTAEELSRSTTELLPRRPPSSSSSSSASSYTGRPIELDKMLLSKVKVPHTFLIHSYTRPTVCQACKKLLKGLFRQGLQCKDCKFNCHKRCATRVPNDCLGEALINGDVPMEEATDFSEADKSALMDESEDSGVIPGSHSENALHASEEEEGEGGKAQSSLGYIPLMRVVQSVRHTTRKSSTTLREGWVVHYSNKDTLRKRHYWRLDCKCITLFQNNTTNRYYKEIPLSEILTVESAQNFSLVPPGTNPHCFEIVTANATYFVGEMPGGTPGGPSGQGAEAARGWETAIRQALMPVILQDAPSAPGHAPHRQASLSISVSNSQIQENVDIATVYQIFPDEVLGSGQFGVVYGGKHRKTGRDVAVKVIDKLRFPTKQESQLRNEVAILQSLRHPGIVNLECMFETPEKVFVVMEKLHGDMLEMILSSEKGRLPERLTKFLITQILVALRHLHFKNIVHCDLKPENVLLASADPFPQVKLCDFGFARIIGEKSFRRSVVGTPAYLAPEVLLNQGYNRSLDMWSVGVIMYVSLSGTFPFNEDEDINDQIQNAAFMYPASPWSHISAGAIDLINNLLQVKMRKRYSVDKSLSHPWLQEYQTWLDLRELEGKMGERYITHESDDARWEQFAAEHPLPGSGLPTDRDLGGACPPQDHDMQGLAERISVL

[11] = target: T3, Serine/threonine-protein kinase D2 (Homo sapiens); conditions: at 1 µM
[12] = target: T4, Serine/threonine-protein kinase D3 (Homo sapiens) (UniProt O94806); conditions: at 0.1 µM
T4 sequence (whole entry): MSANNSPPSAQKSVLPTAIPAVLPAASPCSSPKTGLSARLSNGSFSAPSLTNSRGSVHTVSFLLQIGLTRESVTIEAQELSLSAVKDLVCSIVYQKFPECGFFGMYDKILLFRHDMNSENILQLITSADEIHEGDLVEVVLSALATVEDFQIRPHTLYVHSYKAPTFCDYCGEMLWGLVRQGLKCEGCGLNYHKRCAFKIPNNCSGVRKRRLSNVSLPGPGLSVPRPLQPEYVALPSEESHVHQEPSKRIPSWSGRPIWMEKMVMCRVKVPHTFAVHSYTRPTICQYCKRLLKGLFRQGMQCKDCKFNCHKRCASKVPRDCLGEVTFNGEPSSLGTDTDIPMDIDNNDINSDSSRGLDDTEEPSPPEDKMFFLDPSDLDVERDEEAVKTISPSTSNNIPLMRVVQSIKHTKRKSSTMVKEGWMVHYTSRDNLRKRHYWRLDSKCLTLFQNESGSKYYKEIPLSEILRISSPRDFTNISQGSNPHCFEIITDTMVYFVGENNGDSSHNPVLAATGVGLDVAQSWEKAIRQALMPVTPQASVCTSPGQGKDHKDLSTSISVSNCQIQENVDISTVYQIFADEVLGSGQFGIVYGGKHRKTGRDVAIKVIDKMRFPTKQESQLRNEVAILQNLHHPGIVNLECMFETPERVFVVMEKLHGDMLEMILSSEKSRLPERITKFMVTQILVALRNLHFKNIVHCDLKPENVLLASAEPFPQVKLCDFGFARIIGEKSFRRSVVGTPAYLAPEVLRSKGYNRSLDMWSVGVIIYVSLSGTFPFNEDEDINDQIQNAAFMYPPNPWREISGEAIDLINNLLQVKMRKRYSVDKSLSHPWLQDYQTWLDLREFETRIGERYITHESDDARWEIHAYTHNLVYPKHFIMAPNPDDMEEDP

[13] = target: T4, Serine/threonine-protein kinase D3 (Homo sapiens); conditions: at 1 µM
[14] = target: T5, cGMP-dependent protein kinase 1 (Homo sapiens) (UniProt Q13976); conditions: at 0.1 µM
T5 sequence (whole entry): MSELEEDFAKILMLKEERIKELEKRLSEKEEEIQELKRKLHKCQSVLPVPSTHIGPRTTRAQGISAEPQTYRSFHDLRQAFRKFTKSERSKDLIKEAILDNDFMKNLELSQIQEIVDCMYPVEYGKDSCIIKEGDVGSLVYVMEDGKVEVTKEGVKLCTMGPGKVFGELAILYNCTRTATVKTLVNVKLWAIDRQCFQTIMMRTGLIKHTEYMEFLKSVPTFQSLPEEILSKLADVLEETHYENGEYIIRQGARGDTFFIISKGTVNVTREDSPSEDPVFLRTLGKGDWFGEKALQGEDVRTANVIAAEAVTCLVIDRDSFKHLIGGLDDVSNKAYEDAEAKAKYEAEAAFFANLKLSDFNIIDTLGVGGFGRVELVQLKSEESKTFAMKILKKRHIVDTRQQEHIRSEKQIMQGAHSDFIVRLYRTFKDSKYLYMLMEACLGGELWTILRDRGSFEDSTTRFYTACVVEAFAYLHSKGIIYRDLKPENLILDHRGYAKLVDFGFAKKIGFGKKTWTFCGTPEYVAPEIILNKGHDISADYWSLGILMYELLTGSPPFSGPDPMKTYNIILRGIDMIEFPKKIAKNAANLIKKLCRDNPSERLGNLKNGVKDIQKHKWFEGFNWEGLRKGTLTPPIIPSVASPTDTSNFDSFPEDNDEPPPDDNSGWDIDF

[15] = target: T5, cGMP-dependent protein kinase 1 (Homo sapiens); conditions: at 1 µM
[16] = target: T6, cGMP-dependent protein kinase 2 (Homo sapiens) (UniProt Q13237); conditions: at 0.1 µM
T6 sequence (whole entry): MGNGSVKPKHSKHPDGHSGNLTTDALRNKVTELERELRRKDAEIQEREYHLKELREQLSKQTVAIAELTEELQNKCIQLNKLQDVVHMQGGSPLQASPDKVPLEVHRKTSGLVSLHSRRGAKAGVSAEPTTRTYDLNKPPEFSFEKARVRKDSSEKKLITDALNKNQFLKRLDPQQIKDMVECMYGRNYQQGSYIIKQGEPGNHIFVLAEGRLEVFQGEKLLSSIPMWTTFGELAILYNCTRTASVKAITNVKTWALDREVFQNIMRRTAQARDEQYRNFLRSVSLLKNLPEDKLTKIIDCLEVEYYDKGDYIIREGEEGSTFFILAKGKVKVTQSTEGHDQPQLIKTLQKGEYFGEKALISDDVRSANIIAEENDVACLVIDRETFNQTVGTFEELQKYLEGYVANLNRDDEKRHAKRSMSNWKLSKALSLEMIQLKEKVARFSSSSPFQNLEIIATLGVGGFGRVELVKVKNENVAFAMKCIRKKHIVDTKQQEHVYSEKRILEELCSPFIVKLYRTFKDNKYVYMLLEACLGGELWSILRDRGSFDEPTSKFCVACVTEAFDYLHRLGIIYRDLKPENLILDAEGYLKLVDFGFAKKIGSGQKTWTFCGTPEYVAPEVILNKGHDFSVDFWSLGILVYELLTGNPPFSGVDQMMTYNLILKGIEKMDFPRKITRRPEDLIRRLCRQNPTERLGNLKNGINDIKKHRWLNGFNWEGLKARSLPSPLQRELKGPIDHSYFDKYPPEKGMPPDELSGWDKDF

[17] = target: T6, cGMP-dependent protein kinase 2 (Homo sapiens); conditions: at 1 µM
[18] = target: T7, cAMP-dependent protein kinase catalytic subunit PRKX (Homo sapiens) (UniProt P51817); conditions: at 0.1 µM
T7 sequence (whole entry): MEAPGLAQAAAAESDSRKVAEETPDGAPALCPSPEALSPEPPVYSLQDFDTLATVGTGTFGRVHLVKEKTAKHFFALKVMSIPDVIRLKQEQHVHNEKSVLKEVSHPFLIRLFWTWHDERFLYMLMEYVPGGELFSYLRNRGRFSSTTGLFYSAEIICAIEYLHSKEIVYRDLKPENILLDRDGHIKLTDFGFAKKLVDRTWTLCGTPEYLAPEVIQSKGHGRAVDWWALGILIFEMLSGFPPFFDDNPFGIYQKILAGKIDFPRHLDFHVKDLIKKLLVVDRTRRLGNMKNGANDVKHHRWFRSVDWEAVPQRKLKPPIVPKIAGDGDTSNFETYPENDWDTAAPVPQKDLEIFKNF

[19] = target: T7, cAMP-dependent protein kinase catalytic subunit PRKX (Homo sapiens); conditions: at 1 µM
[20] = target: Rho-associated protein kinase 1 (Homo sapiens) (UniProt Q13464); conditions: at 0.1 µM;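 also: values are mean percent inhibition of ROCK1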
Chain of Rho-associated protein kinase 1 (Homo sapiens) (Q13464 2-1354 limits assumed): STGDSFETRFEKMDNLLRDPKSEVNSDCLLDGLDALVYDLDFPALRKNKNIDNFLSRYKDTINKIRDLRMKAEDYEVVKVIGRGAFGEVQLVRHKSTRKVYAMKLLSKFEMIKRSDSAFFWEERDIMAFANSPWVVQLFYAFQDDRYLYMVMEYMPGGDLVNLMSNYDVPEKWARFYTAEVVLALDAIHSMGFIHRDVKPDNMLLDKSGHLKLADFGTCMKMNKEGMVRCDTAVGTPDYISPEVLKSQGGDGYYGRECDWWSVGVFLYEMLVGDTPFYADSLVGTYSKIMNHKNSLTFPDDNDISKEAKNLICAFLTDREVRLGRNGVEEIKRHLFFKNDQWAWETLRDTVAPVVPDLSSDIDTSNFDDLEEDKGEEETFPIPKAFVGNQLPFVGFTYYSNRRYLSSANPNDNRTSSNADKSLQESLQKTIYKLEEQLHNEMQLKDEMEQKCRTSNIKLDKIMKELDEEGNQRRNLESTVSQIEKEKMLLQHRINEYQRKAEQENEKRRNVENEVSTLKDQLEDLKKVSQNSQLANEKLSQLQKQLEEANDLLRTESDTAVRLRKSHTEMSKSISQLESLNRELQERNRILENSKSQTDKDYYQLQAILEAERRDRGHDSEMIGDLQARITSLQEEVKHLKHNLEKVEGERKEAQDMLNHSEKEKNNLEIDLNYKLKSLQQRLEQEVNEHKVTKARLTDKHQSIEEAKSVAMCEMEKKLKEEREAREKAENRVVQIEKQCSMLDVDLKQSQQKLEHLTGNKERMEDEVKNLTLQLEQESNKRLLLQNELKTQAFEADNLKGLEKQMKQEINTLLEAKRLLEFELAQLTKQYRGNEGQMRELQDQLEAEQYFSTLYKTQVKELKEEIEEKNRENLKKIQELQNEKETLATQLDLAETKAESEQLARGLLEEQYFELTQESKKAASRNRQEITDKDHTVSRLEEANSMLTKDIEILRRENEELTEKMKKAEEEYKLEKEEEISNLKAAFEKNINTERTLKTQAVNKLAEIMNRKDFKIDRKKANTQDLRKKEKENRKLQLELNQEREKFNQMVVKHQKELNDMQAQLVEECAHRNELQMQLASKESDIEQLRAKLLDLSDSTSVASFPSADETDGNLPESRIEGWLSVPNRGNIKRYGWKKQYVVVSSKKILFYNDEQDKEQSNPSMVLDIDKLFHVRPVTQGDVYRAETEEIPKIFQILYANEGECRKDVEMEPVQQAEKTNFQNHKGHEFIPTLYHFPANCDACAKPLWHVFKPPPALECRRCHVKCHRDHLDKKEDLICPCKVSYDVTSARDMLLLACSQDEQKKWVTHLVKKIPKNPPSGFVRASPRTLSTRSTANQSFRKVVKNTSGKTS

SMILES	inhibition [1] [%]	inhibition [2] [%]	inhibition [3] [%]	inhibition [4] [%]	inhibition [5] [%]	inhibition [6] [%]	inhibition [7] [%]	inhibition [8] [%]	inhibition [9] [%]	inhibition [10] [%]	inhibition [11] [%]	inhibition [12] [%]	inhibition [13] [%]	inhibition [14] [%]	inhibition [15] [%]	inhibition [16] [%]	inhibition [17] [%]	inhibition [18] [%]	inhibition [19] [%]	inhibition [20] [%]
Cc1nnc(-c2cccc(-c3ccc(C(=O)NCC4CC4)cc3)c2)o1	5.25	2.19	1.94	3.27	5.18	1.13	2.65	4.9	9.11	5.08	7.93	6.14	7.35	3.58	5.43	3.23	3.44	3.54	4.63	0.97
N#Cc1ccc2c(-c3ccnc(NC4CC4)n3)c(-c3ccc(F)cc3)nn2c1	1.83	0.18	0.6	1.35	1.42	1.33	4.8	5.97	40	5.96	44.2	6.5	41.7	1.2	-0.35	0.69	-1.36	1.65	0.23	0.62
